Read-out in experiment [1]: Interleukin-1 alpha (IL1a), IL1A (gene 3552)
Description: BSK_KF3CT_IL1a: BioMAP Diversity Plus: KF3CT Assay for Interleukin-1 alpha (IL1a) Biomarker Activity (AID 2283070). As to conditions: primary human keratinocytes with fibroblasts; actives raise or lower the signal. The gist of the method: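 Primary skin co-culture (keratinocytes, foreskin fibroblasts), 24 h exposure; ELISA for IL-1a; bidirectional curve fit vs DMSO.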

Read-out in experiment [2]: TIMP metallopeptidase inhibitor 2 (TIMP2), TIMP2 (gene 7077)
Description: BSK_KF3CT_TIMP2: BioMAP Diversity Plus: KF3CT Assay for TIMP metallopeptidase inhibitor 2 (TIMP2) Biomarker Activity (AID 2283071). To be noted: primary human keratinocytes with fibroblasts; actives raise or lower the signal. In a few lines: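 ELISA readout of TIMP-2 in keratinocyte plus foreskin fibroblast co-cultures (human skin primary cells), 24 h post-dose. Gain or loss of signal fitted relative to DMSO.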

Read-out in experiment [3]: Transforming growth factor beta 1 (TGFb1), TGFB1 (gene 7040)
As to the kind of experiment: BSK_KF3CT_TGFb1: BioMAP Diversity Plus: KF3CT Assay for Transforming growth factor beta 1 (TGFb1) Biomarker Activity (AID 2283072). To be noted: primary human keratinocytes with fibroblasts; actives raise or lower the signal. The gist of the method:
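Read-out: ELISA for TGF-b1 in keratinocyte/foreskin fibroblast human skin co-culture, 24 h after dosing; bidirectional curve fit vs DMSO baseline; gain or loss of signal scored.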

Read-out in experiment [4]: C-C motif chemokine 2 (Homo sapiens) (UniProt P13500)
Description: BSK_KF3CT_MCP1: BioMAP Diversity Plus: KF3CT Assay for Monocyte Chemoattractant Protein 1 (MCP1/CCL2) Biomarker Activity (AID 2283073). As to conditions: primary human keratinocytes with fibroblasts; actives raise or lower the signal. In a few lines: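 ELISA read-out of MCP-1, 24 h post-dose, in primary human skin keratinocytes co-cultured with fibroblasts. Parallel SRB staining monitors cytotoxicity; changes fitted both directions relative to DMSO.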

Read-out in experiment [5]: Matrix Metallopeptidase 9 (MMP9), MMP9 (gene 4318)
As to the kind of experiment: BSK_KF3CT_MMP9: BioMAP Diversity Plus: KF3CT Assay for Matrix Metallopeptidase 9 (MMP9) Biomarker Activity (AID 2283074). To be noted: primary human keratinocytes with fibroblasts; actives raise or lower the signal. The gist of the method:
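ELISA read-out of MMP-9 at 24 h post-dosing in a co-culture of human skin keratinocytes and foreskin fibroblasts. Gain or loss of signal was fitted in both directions against DMSO.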

Read-out in experiment [6]: CD40, CD40 (gene 958)
As to the kind of experiment: BSK_LPS_CD40: BioMAP Diversity Plus: LPS Assay for CD40 Biomarker Activity (AID 2283076). To be noted: primary human HUVEC with PBMC; actives raise or lower the signal. In a few lines:
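In the LPS system of human endothelial cells with peripheral blood mononuclear cells, CD40 levels were read by ELISA 24 h post-treatment. Signal changes in either direction were fitted against the DMSO baseline, with parallel SRB protein staining.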

Read-out in experiment [7]: E-selectin (Homo sapiens) (UniProt P16581)
As to the kind of experiment: BSK_LPS_Eselectin: BioMAP Diversity Plus: LPS Assay for Eselectin Biomarker Activity (AID 2283077). To be noted: primary human HUVEC with PBMC; actives raise or lower the signal. In a few lines:
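E-selectin ELISA on LPS-stimulated endothelial cell/PBMC co-cultures, read 24 h post-treatment; gains and losses fitted against DMSO. Parallel SRB staining (0.1% SRB after 10% TCA fixation, 560 nm) flags overt cytotoxicity.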

Read-out in experiment [8]: Interleukin-8 (IL8), CXCL8 (gene 3576)
As to the kind of experiment: BSK_LPS_IL8: BioMAP Diversity Plus: LPS Assay for Interleukin-8 (IL8) Biomarker Activity (AID 2283078). As to conditions: primary human HUVEC with PBMC; actives raise or lower the signal. In a few lines: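 ELISA read-out of IL-8 after 24 h chemical treatment of LPS-activated endothelial/PBMC human primary co-cultures. Changes either up or down relative to DMSO; overt cytotoxicity checked by sulforhodamine B staining in parallel wells.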

Experiment [9] can be described thus: BSK_LPS_SRB: Viability Assessment in the BioMAP Diversity Plus: LPS Assay (AID 2283079).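 Also: total protein by sulforhodamine B absorbance as a cytotoxicity measure; measured one day after compound addition.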 To be noted: primary human HUVEC with PBMC. In a few lines:
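SRB viability endpoint: cells fixed with 10% TCA, stained with 0.1% SRB, read at 560 nm, 24 h post-dose. HUVEC/PBMC co-culture; signal change in either direction scored relative to DMSO.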

Read-out in experiment [10]: Interleukin-1 alpha (IL1a), IL1A (gene 3552)
Description: BSK_LPS_IL1a: BioMAP Diversity Plus: LPS Assay for Interleukin-1 alpha (IL1a) Biomarker Activity (AID 2283080). As to conditions: primary human HUVEC with PBMC; actives raise or lower the signal. In a few lines:
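Readout is IL-1a level by ELISA, 24 h post-dose, fitted as gain or loss relative to DMSO. System: LPS-activated human primary co-culture of vascular endothelium and peripheral blood mononuclear cells, with parallel SRB total-protein cytotoxicity.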

Read-out in experiment [11]: Monocyte Chemoattractant Protein-1 (MCP1), CCL2 (gene 6347)
Description: BSK_LPS_MCP1: BioMAP Diversity Plus: LPS Assay for Monocyte Chemoattractant Protein-1 (MCP1) Biomarker Activity (AID 2283081). To be noted: primary human HUVEC with PBMC; actives raise or lower the signal. The gist of the method: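 Secreted MCP-1 read by ELISA at 24 h post-dosing in an LPS-activated co-culture of endothelial cells with peripheral blood mononuclear cells. Fits run in both directions, DMSO as baseline; parallel SRB staining tracks overt cytotoxicity.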

Experiment [12] in a line: BSK_LPS_PGE2: BioMAP Diversity Plus: LPS Assay for Prostaglandin E2 (PGE2) Biomarker Activity (AID 2283082). To be noted: primary human HUVEC with PBMC; actives raise or lower the signal. The gist of the method:
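ELISA read-out of PGE2 from human umbilical vein endothelial cells co-cultured with peripheral blood mononuclear cells under LPS, 24 h post-dose. Gain or loss of signal scored relative to DMSO baseline.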

Read-out in experiment [13]: Macrophage colony-stimulating factor (MCSF), CSF1 (gene 1435)
Description: BSK_LPS_MCSF: BioMAP Diversity Plus: LPS Assay for Macrophage colony-stimulating factor (MCSF) Biomarker Activity (AID 2283083). To be noted: primary human HUVEC with PBMC; actives raise or lower the signal. In a few lines:
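Bidirectional fitting against DMSO was applied to M-CSF levels read by ELISA at 24 h post-dose. The system pairs human umbilical vein endothelium with peripheral blood mononuclear cells; parallel SRB staining tracked cytotoxicity.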

Read-out in experiment [14]: Tumor necrosis factor (Homo sapiens) (UniProt P01375)
Description: BSK_LPS_TNFa: BioMAP Diversity Plus: LPS Assay for Tumour Necrosis Factor alpha (TNFa) Biomarker Activity (AID 2283085).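 As to AC50: TNFa protein level quantified by ELISA in the co-culture.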 To be noted: primary human HUVEC with PBMC; actives raise or lower the signal. The gist of the method:
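HUVEC/PBMC co-culture, LPS-stimulated; 24 h post-dose; TNFa by ELISA; gain or loss of signal fitted bidirectionally vs DMSO baseline.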

Read-out in experiment [15]: Vascular cell adhesion molecule 1 (VCAM1), VCAM1 (gene 7412)
As to the kind of experiment: BSK_LPS_VCAM1: BioMAP Diversity Plus: LPS Assay for Vascular cell adhesion molecule 1 (VCAM1) Biomarker Activity (AID 2283086). As to conditions: primary human HUVEC with PBMC; actives raise or lower the signal. In a few lines:
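ELISA read-out of VCAM-1 at 24 h post-dosing in an LPS-driven HUVEC/PBMC primary human co-culture; gain or loss of signal fitted bidirectionally against DMSO baseline. Cytotoxicity tracked in parallel cultures by SRB total-protein staining.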

Read-out in experiment [16]: CD38, CD38 (gene 952)
As to the kind of experiment: BSK_SAg_CD38: BioMAP Diversity Plus: SAg Assay for CD38 Biomarker Activity (AID 2283087). To be noted: primary human HUVEC with PBMC; actives raise or lower the signal. In a few lines:
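Measures CD38 on a human endothelial/PBMC co-culture driven by SEB and TSST-1, 24 h after compound exposure, using ELISA with fluorescence detection; DMSO defines baseline for bidirectional curve fitting.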

Read-out in experiment [17]: CD40, CD40 (gene 958)
Description: BSK_SAg_CD40: BioMAP Diversity Plus: SAg Assay for CD40 Biomarker Activity (AID 2283088). As to conditions: primary human HUVEC with PBMC; actives raise or lower the signal. The gist of the method: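 CD40 is measured by fluorescence ELISA in an endothelial/PBMC primary human co-culture at 24 h post-dose. Fitting is bidirectional, DMSO baseline. Parallel SRB staining (560 nm) flags cytotoxicity.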

Read-out in experiment [18]: CD69, CD69 (gene 969)
As to the kind of experiment: BSK_SAg_CD69: BioMAP Diversity Plus: SAg Assay for CD69 Biomarker Activity (AID 2283089). To be noted: primary human HUVEC with PBMC; actives raise or lower the signal. In a few lines: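 ELISA, fluorescence read-out: CD69 on human umbilical vein endothelial cell + PBMC co-culture, 24 h post-dosing. Gain or loss of signal fitted bidirectionally against DMSO baseline.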

Read-out in experiment [19]: urokinase plasminogen activator (uPA), PLAU (gene 5328)
Description: BSK_KF3CT_uPA: BioMAP Diversity Plus: KF3CT Assay for urokinase plasminogen activator (uPA) Biomarker Activity (AID 2283075). To be noted: primary human keratinocytes with fibroblasts; actives raise or lower the signal. The gist of the method: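 Skin co-culture (keratinocytes + foreskin fibroblasts), human primary; 24 h post-dose; uPA by ELISA; gain/loss fit vs DMSO baseline.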

Read-out in experiment [20]: Tissue Factor, F3 (gene 2152)
As to the kind of experiment: BSK_LPS_TissueFactor: BioMAP Diversity Plus: LPS Assay for Tissue Factor Biomarker Activity (AID 2283084). To be noted: primary human HUVEC with PBMC; actives raise or lower the signal. The gist of the method: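 Compound was added to an endothelial cell/PBMC co-culture, and after 24 h tissue factor (CD142) was read by ELISA. Gain or loss of signal was fitted against a DMSO baseline, and parallel SRB staining (560 nm) tracked overt cytotoxicity.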

Active and inactive are the calls of the source. The calls were made as follows: active = hit-call score of the fitted dose curve at least 0.9, where 1 is the maximum; inactive = score below 0.9.

Chain of E-selectin (Homo sapiens) (P16581 whole entry, looked up): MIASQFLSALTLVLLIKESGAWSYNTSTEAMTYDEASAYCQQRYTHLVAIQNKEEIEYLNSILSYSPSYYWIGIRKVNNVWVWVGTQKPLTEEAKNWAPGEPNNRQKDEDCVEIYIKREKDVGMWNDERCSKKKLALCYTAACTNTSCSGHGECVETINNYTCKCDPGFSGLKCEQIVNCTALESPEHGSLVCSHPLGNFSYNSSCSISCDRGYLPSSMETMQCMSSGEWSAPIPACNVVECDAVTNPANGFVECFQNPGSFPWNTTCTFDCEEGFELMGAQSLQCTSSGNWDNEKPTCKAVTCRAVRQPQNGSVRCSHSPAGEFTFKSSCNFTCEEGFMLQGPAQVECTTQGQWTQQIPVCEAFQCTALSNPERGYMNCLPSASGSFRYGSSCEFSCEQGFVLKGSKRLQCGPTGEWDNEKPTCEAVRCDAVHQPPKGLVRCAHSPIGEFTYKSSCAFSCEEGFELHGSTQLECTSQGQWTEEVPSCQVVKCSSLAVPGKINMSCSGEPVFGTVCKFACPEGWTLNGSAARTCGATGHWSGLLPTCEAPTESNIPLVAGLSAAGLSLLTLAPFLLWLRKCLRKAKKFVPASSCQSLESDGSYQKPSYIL
Chain of Tumor necrosis factor (Homo sapiens) (P01375 whole entry, looked up): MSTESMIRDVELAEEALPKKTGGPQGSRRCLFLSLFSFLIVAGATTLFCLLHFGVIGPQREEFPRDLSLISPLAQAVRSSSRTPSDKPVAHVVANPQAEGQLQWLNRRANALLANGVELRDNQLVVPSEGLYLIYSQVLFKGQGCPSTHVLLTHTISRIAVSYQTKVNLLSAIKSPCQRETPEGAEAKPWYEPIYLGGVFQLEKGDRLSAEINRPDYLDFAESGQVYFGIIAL

The AC50 is the concentration at which the activity in the assay is half-maximal. Regarding `CCN1CN(CC)CN(CC)C1`, the result in experiment [1], in experiment [2], in [3], in experiment [4], in experiment [5] and in [6] was inactive. Further, the outcome in [7], in experiment [8], in [9], in experiment [10], in experiment [11] and in experiment [12] was inactive. In addition, the result in [13], in [15], in experiment [16], in experiment [17] and in [18] was inactive. Further, the AC50 in experiment [14] is 2.22 µM (active).
On to `CC(c1cc(C(C)(C)C)cc(C(C)(C)C)c1O)c1cc(C(C)(C)C)cc(C(C)(C)C)c1O`, for which the outcome in [1], in [2], in [3], in [4], in [5] and in experiment [19] was inactive. The outcome in experiment [6], in experiment [7], in experiment [9], in experiment [10], in experiment [11] and in experiment [12] was inactive. The outcome in [13], in experiment [20], in experiment [14], in experiment [15], in experiment [16] and in experiment [17] was inactive. In addition, the result in experiment [18] was inactive.
In the case of `Nc1cccc(N)n1`, the outcome in [1], in [2], in experiment [3], in experiment [4], in experiment [5] and in experiment [19] was inactive. Also, the outcome in experiment [6], in experiment [7], in experiment [9], in experiment [10], in [11] and in experiment [12] was inactive. For the same molecule, the outcome in experiment [13], in [20], in experiment [14], in [15], in [16] and in experiment [18] was inactive.

The values are drawn from PubChem BioAssay (EPA / NIEHS).
